Laboratory results from PubChem BioAssay (NCI).
Where “and” joins values, the source holds several entries; their conditions need not be identical. Equal entries are not always repeated. This is part of a sample that, as a whole, favours compounds with a hit. Of some 83,000 tested, about 20% had one in any assay.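 Assay: single dose, 48 h. Readout: percent growth (0 = no net growth; negative = cell death). Active: <10.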 A number with no mark means an inactive call. Calls of active or inactive are those of the source.

Test system: MDA-MB-468 breast
Assay: NCI-60 one-dose screen, 48 h (100 = growth as untreated, 0 = no growth, -100 = all killed)
Conditions: 10 µM unless noted

SMILES | growth
O=C(O)c1cccc([N+](=O)[O-])c1 | 109%
CCc1c(Nc2ccc(C)cc2)[nH]c(N)nc1=S | 97.3%
CN1CCN(Cc2ccc(NC(=O)c3cncc(C#Cc4cnc(N)c5ccccc45)c3)cc2C(F)(F)F)CC1 | -80.8% (active)
NC(N)=Nc1ccc(Oc2cccc(Nc3ccc(Cl)c(C(F)(F)F)c3)c2)cc1 | 4.84% (active)
O=[N+]([O-])C=C(c1ccccc1)c1ccccc1 | -4.43% (active)
O=C(O)CCCCCCCCCCCCCCC(=O)O | 95.6%
CCc1c(Nc2ccc(C)cc2)nc(N)[nH]c1=O | 94.5%
Cc1ccc2[nH]c(=O)cc(-n3nncc3Cn3c4ccccc4c4ccccc43)c2c1 | 94.7%
Cc1cccc(NC2=C(Cl)C(=O)c3nc(C)ccc3C2=O)c1 | -81.1% (active)
CC(C)c1[nH]nc2c(NCc3ccc(-c4ccccn4)cc3)nc(SCCN(C)C)nc12 | -50.1% (active)
Cc1ccc(Cl)cc1N1C(=O)CC(Sc2ccccc2N)C1=O (stereo unspecified) | 108%
COc1ccc(-c2ccc(-c3ccc(C(=N)N)cn3)s2)cc1Cl | -68.5% (active)
COC(=O)c1nc(-c2ccccc2)oc1S(=O)(=O)N1CCN(c2ccc(OC)cc2)CC1 | 22.6%
O=C(CCCCCCN1CC(=O)N2[C@@H](c3ccc(Cl)c(F)c3)c3[nH]c4ccccc4c3C[C@H]2C1=O)NO | 85.5%
COc1ccc2c(c1)c(-c1nc(-c3c[nH]c4ncccc34)cs1)cn2CCCN1CCCCC1 | 57.9%
C=C(C)C1CCC2(C(=O)O)CCC3(C)C(CCC4C5(C)CCC(OC(=O)NCc6ccccc6)C(C)(C)C5CCC43C)C12 (stereo unspecified) | 35.3%
COc1cccc2c1O/C(=C\c1ccc([N+](=O)[O-])s1)C2=O | 14.5%
Cc1c(-c2csc(-n3nc(C(F)(F)F)cc3C(F)(F)F)n2)no[n+]1[O-] | 81.2%
O=S(=O)(NCCCNc1cc(-c2cn(-c3ccccc3)nc2-c2cccc(O)c2)ccn1)c1cccc(F)c1 | 7.62% (active)
OCCN1CCN(CC/C=C2/c3ccccc3Sc3ccc(C(F)(F)F)cc32)CC1 | 68.4%
COc1ccc(C(=O)C(C)Br)cc1OC (stereo unspecified) | 77.6%

SMILES | growth
C[n+]1ccc(CCc2c[nH]c3ccccc23)cc1 | 14.4%
COc1cc(/C=C2\COc3ccc(O)c(O)c3C2=O)cc(OC)c1 | -0.854% (active)
CC1=C(C)C(=O)C(Nc2ccc(C)c(C)c2)=C(Br)C1=O | 1.26% (active)
S=C(Cc1ccc(-c2ccccc2)cc1)N1CCOCC1 | 90.8%
COc1ccc(-n2[nH]c3c(cnc4ccccc43)c2=O)cc1 | 108% and 99.5%
CN1C(=O)C(C2=NN(C=O)C(c3ccc(F)cc3)C2)C(=O)N(C)C1=O (stereo unspecified) | 89.4%
Cc1ccc(Nc2nnc(-c3ccc(Cl)cc3)o2)c(C)c1 | 75.4%
COc1ccc(-c2cc(-c3cc(OC)ccc3OC)nc(N)c2C#N)cc1 | 70.2%
CC(C)(N)COS(=O)(=O)O | 107%
COc1ccccc1/C=N\NC(=S)Nc1ccc(F)cc1 | 72.9%
CCCCCOc1ccc(/C=N/Nc2cc(C)nc3ccc(Cl)cc23)cc1 | -29% (active)
CCCCCCN1C(=O)C2=C(c3ccc(Cl)cc3)Nc3c(c(C)nn3-c3ccccc3)C2c2ccccc21 (stereo unspecified) | 84.5%
C[C@@H](NC(=O)c1ncnc(N)c1Cl)c1ncc(C(=O)Nc2cc(C(F)(F)F)c(Cl)cn2)s1 | 92.6%
N#CC1CCc2c(c(-c3cn[nH]c3C(F)(F)F)nc3c(F)cc4[nH]ncc4c23)C1 (stereo unspecified) | -6.53% (active)
O=C(CSc1nc2ccccc2c(=O)n1-c1ccc(Cl)c(Cl)c1)Nc1ccc(S(=O)(=O)Nc2ccc(Cl)nn2)cc1 | 116%
COc1cc2c3cc1Oc1c(OC)c(OC)cc4c1C(Cc1ccc(O)c(c1)Oc1ccc(cc1)CC3N(C)CC2)N(C)CC4 (stereo unspecified) | -72.3% (active)
O=P(O)(O)OC1C(OP(=O)(O)O)C(OP(=O)(O)O)C(OP(=O)(O)O)C(OP(=O)(O)O)C1OP(=O)(O)O.[Cu+2] (stereo unspecified) | 85.8%
Nc1ncn([C@@H]2O[C@H](CO)[C@@H](O)[C@H]2O)c(=O)n1 | 33.2%
CCN1C(=O)N(CC)C2Nn3c(s/c(=C4\C(=O)Nc5ccccc54)c3=O)=NC21 (stereo unspecified) | 5.05% (active)
C=C(C)c1ccc(/C=N/NC(N)=S)cc1 | 70.6%
Cc1ccc(N(C(=O)CCc2c[nH]c3ccccc23)[C@H](C(=O)Nc2ccc(Cl)cc2)c2cccc([N+](=O)[O-])c2)cc1 | 91.3%

SMILES | growth
COc1cc(N2C(=O)[C@H](O)C2c2ccc(SC)cc2)cc(OC)c1OC (stereo partly specified) | 3.3% (active)
C#CCO[C@H]1CC[C@H](OCC#C)[C@@H]2[C@H]1[C@H]1C[C@@H]3[C@@]4(C)CCC[C@@](C)(C(=O)OC)[C@@H]4CC[C@@]23C=C1C(C)C | 91.3%
O=C1/C(=C\c2cn(-c3ccccc3)nc2-c2ccc(-c3cccs3)cc2)CCc2ccccc21 | 36.1%
O=C(Nc1cn[nH]c1-c1nc2ccc(CN3CCOCC3)cc2[nH]1)NC1CC1 | 25.5%
CCN(c1ccc(C(=O)N2CCN(c3ccccc3)CC2)cc1)S(C)(=O)=O | 92.5%
OCc1ccc(N2CCc3cccc(F)c3C2)cc1Cl | -49.9% [0.1 µM] (active)
CCCCCCCCO/N=C\c1c2c(O)c3c(O)c(C)c4c(c3c1O)C(=O)C(C)(O/C=C\C(OC)C(C)C(OC(C)=O)C(C)C(O)C(C)C(O)C(C)/C=C\C=C(\C)C(=O)N2)O4 (stereo unspecified) | 3.49% (active)
Clc1ccccc1Nc1nnc(-c2ccncc2)s1 | 110%
C#C[C@]1(O)CC[C@H]2[C@@H]3CC[C@H]4CC(F)(F)CC[C@]4(C)[C@H]3CC[C@@]21C | 88.2%
N#Cc1cccc(F)c1 | 111%
Cc1ccc(Cc2cnc(NC(=O)c3cc(C)oc3C)s2)cc1 | 31.5%
CCOC(=O)c1c(Nc2ccccc2)nn2c(N)c(C#N)c(-c3ccccc3)nc12 | 62.4%
O=C1C=CC(=CC=C2C=CN(CCCCCCCCCCCO)C=C2)C=C1 | -37.4% (active)
N#Cc1ccc(C(=O)CSc2nc(Nc3ccc(S(N)(=O)=O)cc3)c3ccccc3n2)cc1 | 105%
COc1cc(/C=C2\SC(=S)N(/C=C/c3nc4ccccc4[nH]c3=O)C2=O)cc(OC)c1OC | 81.2%
Clc1ccc(CCC(Cn2ccnc2)Sc2c(Cl)cccc2Cl)cc1 (stereo unspecified) | 36.9%
CCCCN1CCCCn2c1nc1c2c(=O)n(C)c(=O)n1C | 102%
COc1ccc(Nc2nc(NCCNc3ccnc4cc(Cl)ccc34)nc(N3CCOCC3)n2)cc1 | 23.9%
CN(C)c1ccc(N=Nc2ccccn2)c(O)c1 | 3.89% (active)
CC1(C)OC(=O)C(=Cc2ccccc2Br)C(=O)O1 | 98.2%
CC(C)[O-].CC(C)[O-].CN(CCN(C)Cc1cc(F)cc(F)c1[O-])Cc1cc(F)cc(F)c1[O-].[Ti+4] | -36.8% (active)

SMILES | growth
COc1ccc(OC)c(CCn2cncc2-c2c[nH]c3ccc(Cl)cc23)c1 | -14.9% (active)
COc1cc(C(=O)/C=C/c2c(C(F)(F)F)nc3sccn23)cc(OC)c1OC | -53.4% (active)
COc1ccc(COc2ccc(/C=C3/C(=O)Nc4cc(Cl)ccc43)cc2)cc1 | 93.4%
C/C=C/CC(C)C(O)[C@H](NC(=O)[C@@H]1CCCN1C(=O)[C@](C)(CC)NC(=O)CCCCCCCCC)C(=O)N[C@@](C)(CC)C(=O)N[C@@H](CCC(N)=O)C(=O)N[C@H](CCC(N)=O)C(=O)NC(C)(C)C(=O)NC(C)(C)C(=O)N[C@@H](CCC(N)=O)C(=O)N[C@H](CC(C)C)C(=O)N[C@H](CO)CC(C)C (stereo partly specified) | -10.2% (active) and -64% (active)
Clc1ccc2c(NCCCCNc3nc(N4CCOCC4)nc4ccccc34)ccnc2c1 | 24.9%
Clc1cccc(Cl)c1Nc1ccc2nnc(-c3ccncc3)n2n1 | 104%
CCN(CC)CCOc1ccc(/C=N/Nc2nc3c([nH]2)c(=O)n(C)c(=O)n3C)cc1 | 102% and 121%
Cn1cc(-c2nnc(N)nc2-c2c[nH]c3ccc(Br)cc23)c2cc(Br)ccc21 | 105%
Cc1cc(Cl)ccc1Nc1nc(C(F)(F)F)ccc1C(=O)NCC(=O)N/N=C/c1c(Cl)cccc1Cl | 105%
CC/C(=C(\c1ccccc1)c1ccc(OCCNC)cc1)c1ccccc1 | -97.7% (active)
O=C1/C(=C\c2c[nH]c3ccccc23)c2ccccc2N1c1c(Cl)cccc1Cl | 8.39% (active)
CC(=O)c1cc2ccccc2o1 | 109%
O=c1oc2ccc(Cl)cc2cc1-c1cs/c(=N/N=C\c2ccc(Cl)cc2)n1/N=C/c1ccc(Cl)cc1 | 114%
COc1ccc(-c2c[nH]c(C(=O)O)c2-c2cc(OC)c3c(c2OC)OCO3)cc1 | 103%
C#Cc1ccc(-n2c(/C=C/c3ccc4ccccc4c3)nc3ncccc3c2=O)cc1 | -16.1% (active)
Nc1nc(Nc2ccccc2SSc2ccccc2Nc2nc(N)nc(-c3ccc(C(F)(F)F)cc3)n2)nc(-c2ccc(C(F)(F)F)cc2)n1 | 132%
CS(=O)(=O)Nc1cc(-c2ccc3ncc(C#N)c(N[C@H](CO)c4ccccc4)c3c2)cnc1Cl | 14.5%
N=C(N)c1ccc(-c2ccc(-c3ccccc3)s2)nc1 | 41.7%
